Rows were chosen to be rich in hits. Some 3.1% of all compounds tested hit in one or more screens of this group.
S16 F2sN tox = Cell viability qHTS assay in S16 Pmp22-F2sN cells; S16 Pmp22-F2sN Schwann cells viability, CellTiter-Glo, 24 h; Potency, µM (titrated, usually from 57.5 µM), most hits filed as cytotoxic; hit rate 0.48% among 43,000; also: nearly all actives have a fitted effect of over 65% in size
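Seed 500-1,000 S16 Pmp22-F2sN cells per well in phenol-red-free DMEM with 10% heat-inactivated FBS; pin-add 23 nL compound; incubate 24 h at 37C; add CellTiter-Glo, wait 15 min protected from light; read luminescence.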
pS6 MEF inh = Acumen qHTS Assay for Inhibitors of the mTORC1 Signaling Pathway in MEF (Tsc2-/-, p53-/-) Cells: Sytravon. Tsc2-/- p53-/- MEF, phospho-rpS6 immunofluorescence/PI, 24 h. hit rate 0.78% among 44,000. Potency, µM (top dose mostly 38.3 µM), actives largely listed as inhibitors. AID 493208, 2011; also: nearly all actives have a fitted effect of over 50% in size
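Immunofluorescence of rpS6 phosphorylation in Tsc2-/-, p53-/- MEFs after 24 h compound exposure, normalized to propidium iodide signal. Activity is expressed as % positive cells, thresholded with 7.5 nM rapamycin.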
p53null 39C kill = qHTS Screen for Compounds that Selectively Target Cancer Cells with p53 Mutations: Cytotoxicity of p53 Null Cells at the Nonpermissive Temperature | H1299 p53-null (neo) cells, 39C, ATPlite viability, 24 h | Potency, µM (doses to about 46.1 µM), hits mostly cytotoxic | hit rate 0.97% among 55,000 | AID 904, 2007; also: nearly all actives have a fitted effect of over 50% in size
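Luminescent ATP signal reported cell survival after H1299 lines (neo, p53 null; or p53 A138V) received up to 46 uM compound and 24 hr incubation at 39C.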
p53null 32C kill = qHTS Screen for Compounds that Selectively Target Cancer Cells with p53 Mutations: Cytotoxicity of p53 Null Cells at the Permissive Temperature | hit rate 0.62% among 55,000 | Potency, µM (top dose mostly 46.1 µM), usual class: cytotoxic | AID 903, 2007 | H1299-neo p53 null cells, ATP luminescence, 24 h, 32C; also: nearly all actives have a fitted effect of over 55% in size
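H1299-neo, 600 cells/well; overnight 37C; cpd up to 46 uM, 24 h at 32C; ATPlite luminescence after 20 min RT; normalized to DMSO (0%) and tamoxifen 100 uM (100% kill); Hill-fit AC50.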
PMP22 txn prim = Cell-based coincidence reporter assay to measure PMP22 gene transcription in S16 Pmp22-F2sN cells - Primary screen; AID 1508649, 2021; S16 Pmp22-F2sN Schwann cells (luciferase reporters placed in the Pmp22 gene), FLuc/NLuc coincidence luminescence, 24 h; Potency, µM (series often up to 57.5 µM), hits mostly inhibitors; hit rate 2% among 43,000; active = clear falling dose curves in both reporters; inconclusive = both reporters move, but less clearly or upward; inactive = either reporter flat; the % is the NLuc reporter signal
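Schwann cells carrying the coincidence reporter were exposed to library compounds for 24 h at 37C, then lysed and read for FLuc and, after quenching, NLuc luminescence on a CCD imager.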
SKOV3 invasion = Primary qHTS assay for Inhibitors of ovarian cancer metastasis using an organotypic tumor microenvironment (TME) model; SKOV3ip1-GFP adhesion/invasion on 3D omental model, fluorescence; Potency, µM (doses to about 45.8 µM), most hits filed as inhibitors; hit rate 0.1% among 46,000; AID 1963576, 2024; also: nearly all actives have a fitted effect of over 65% in size
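A 3D layer of primary human omental fibroblasts, mesothelial cells, fibronectin and collagen I, grown 48 hr, received SKOV3ip1-GFP cells in serum-free medium plus compounds at 0.36-46 umol/L. After 2 hr RT and 16 hr 37 C, fixed adherent GFP cells were counted; normalized to DMSO and tomatine.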
Numbers stand for hits; n = inactive; u = inconclusive; x = no result given; [ ] = remark or other dose. Unless noted, calls follow the shape of the dose curve; as a rule, active = well fitted curve in the direction sought with a large enough effect; inconclusive = small, poorly fitted or top-dose-only effect, or another doubt; inactive = no such curve, though single readings can be large; an effect the other way counts as inactive or inconclusive.

SMILES	S16 F2sN tox	pS6 MEF inh	p53null 39C kill	p53null 32C kill	PMP22 txn prim	SKOV3 invasion
CSc1n[nH]c(NCc2ccc(Cl)cc2)n1	x	x	n	n	x	x
C=CC(=O)Nc1cc(NC(=O)c2ccc(C)c(NC(=O)c3ccno3)c2)cc(C(F)(F)F)c1	x	x	x	x	x	n
CC(C)c1ccc(-c2noc(SCC(=O)N3CCCCC3)n2)cc1	n	n	u	12.6µM	u	n
Cc1nc2c(-c3ccccc3)c(C)[nH]n2c(=O)c1Cc1ccc(Br)cc1	10µM	u	x	x	9.5µM	u
CCOC(=O)c1ccccc1NC(=O)c1ccc2c(Cl)c3c(nc2c1)CCC3	n	n	u	u	n	n
CN(C)c1ccc(C(=O)NCCCCCCC(=O)NO)cc1	x	x	x	x	x	n
c1ccc(N2CCN(c3ncnc4[nH]ncc34)CC2)cc1	n	15µM	n	n	n	n
N#CC(=C1Nc2ccccc2S1)c1ccnc(OCc2ccc(CN3CCOCC3)cc2)n1	x	x	x	x	x	n
CON=C(C(=O)N[C@@H]1C(=O)N2C(C(=O)O)=C(Cn3ccc(=N)n3CCO)CS[C@H]12)c1csc(N)n1	x	x	x	x	x	n
CC(=O)c1ccc(S(=O)(=O)Nc2ccc(-c3ccc(N4CCCCCC4)nn3)cc2)cc1	x	n	u	n	x	n
Clc1cccc(-n2nnnc2NCc2ccccc2Oc2ccccn2)c1Cl	x	x	x	x	x	n
Cc1cc(=O)n2nc(N3CCC(C(=O)Nc4ccc(Br)c(C)c4)CC3)sc2n1	n	n	n	n	15µM	n
Cc1cc(OC(=O)c2cc(-c3ccc4c(c3)OCCO4)on2)ccc1Cl	n	n	15.8µM	n	n	n
CCOc1ccc(S(=O)(=O)Nc2cccc(-c3ccc(N4CCC(C)CC4)nn3)c2)cc1	x	n	u	u	x	u
O=C(Nc1ccc(NC(=O)c2cc3ccccc3o2)cc1)c1ccccc1	n	n	n	n	n	n
CCOC(=O)c1c(-c2ccccc2)csc1NC(=O)c1nc(S(=O)(=O)CC)ncc1Cl	11µM	u	u	n	4.5µM	u
CSc1ccc(CCNc2ncnc3onc(C)c23)cc1	u	n	n	n	2.2µM	n
CCOC(=O)c1ccc(Nc2nc3nonc3nc2Nc2cccc(C)c2C)cc1	u	n	u	n	11µM	u
CO[C@@H](C(=O)N1Cc2[nH]nc(NC(=O)c3ccc(N4CCN(C)CC4)cc3)c2C1)c1ccccc1	x	x	x	x	x	13µM
O=C(Nc1ccccc1)Nc1nnc(SCC(=O)N2CCCCC2)s1	n	n	n	n	n	n
Cc1cccc(OC(=O)c2cc(-c3ccc4c(c3)OCCO4)on2)c1	n	n	25µM	u	n	n
COc1ccc(C2CC(=O)c3cc(-c4nc(-c5cccc(Cl)c5)cs4)c(=O)[nH]c3C2)cc1 (centres undefined)	n	n	n	n	u	n
O=C(CC1(O)C(=O)N(CCc2ccccc2)c2ccc(Br)cc21)c1ccccc1O (centres undefined)	u	18µM	u	n	u	n
CC1CCCN(c2ncnc3c2cnn3-c2ccc(F)cc2)C1 (centres undefined)	n	n	u	2.82µM	n	n
COc1ccc(-n2cc(-c3ccc4c(c3)OCO4)n(CC(=O)Nc3cc(Cl)ccc3C)c2=O)cc1	u	n	10µM	15.8µM	u	n
SMILES	S16 F2sN tox	pS6 MEF inh	p53null 39C kill	p53null 32C kill	PMP22 txn prim	SKOV3 invasion
Cc1oc2ccc(O)c(CN(C)Cc3ccccc3)c2c1C(=O)Nc1cccc(C(F)(F)F)c1	u	u	22µM	n	u	n
O=C(NCc1ccccn1)c1cc(-c2ccc(-c3ccccc3)cc2)nc2ccccc12	x	x	7.94µM	x	x	x
CCOC(=O)N1CCN([N+]([O-])=NOc2cc(ON=[N+]([O-])N3CCN(C(=O)OCC)CC3)c([N+](=O)[O-])cc2[N+](=O)[O-])CC1	x	x	x	x	x	n
CCOc1ccc(CNC(=O)c2ccccc2NC(=O)c2nsc3ccccc23)cc1	n	u	12.6µM	n	u	n
O=C(NC1CCNCC1)c1[nH]ncc1NC(=O)c1c(Cl)cccc1Cl	x	x	x	x	x	n
COc1ccccc1-c1cc(C(F)(F)F)nc(S(=O)(=O)CCCC(=O)Nc2ccc(F)c(Cl)c2)n1	n	n	n	n	n	n
Cc1cccc(C2CC(=O)Nc3cc4c(cc32)OCO4)c1 (centres undefined)	n	n	n	n	u	n
CCS(=O)(=O)c1ncc(Cl)c(C(=O)Nc2ccccc2)n1	6.3µM	1.8µM	20µM	n	2.2µM	u
COc1cc(=C2C=c3ccccc3=N2)[nH]c1=Cc1[nH]c(C)cc1C	x	x	x	x	x	n
CCc1ccc2oc(-c3cccc(NC(=O)c4cc5ccccc5o4)c3)nc2c1	n	u	n	n	n	n
CN1CCc2c(c3ccccc3n2Cc2ccc(C(=O)NO)cc2)C1	x	x	x	x	x	n
CCN(CC)S(=O)(=O)c1ccc2c(c1)c(=O)c(C(=O)NCc1ccccc1)cn2C	n	n	n	n	u	n
CCCCN(C)CC(O)Cn1cc(/C=C/C(=O)c2ccc(OCC)cc2)c2ccccc21 (centres undefined)	u	u	5µM	u	u	u
